# Records with an inconclusive call do not appear. A call without a number means that no potency is given here. Values without a mark were called inactive. Activity calls are given as the source filed them. Calls follow the shape of the dose curve; as a rule, active = well fitted cell-killing curve with a large enough effect in the repeat runs; inconclusive = weak or mixed curves, or effect the other way; inactive = flat fitted curve, though single readings scatter.
# Assays:
# [1] = cAMP Responsive Elements (CRE) small molecule antagonists, cell-based qHTS assay: qHTS cell viability counter screen (AID 2060913); also: nearly all actives have a fitted effect of over 40% in size
# Summary of the method: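 Cytotoxicity read in the same wells as the CRE-bla HEK293T antagonist assay: after 3 h compound with 0.25 uM NKH477 final and 2 h beta-lactamase substrate, CellTiter-Glo luminescence measured.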
# [2] = cAMP Responsive Elements (CRE) small molecule agonists, cell-based qHTS assay: qHTS cell viability counter screen (AID 2060914);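 also: viability read after 3 h of compound exposure; nearly all actives have a fitted effect of over 50% in size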
# Summary of the method: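 Cells are seeded and incubated 18 h, treated with compounds in DMSO for 3 h, read for the bla reporter, then given CellTiter-Glo; luminescence is measured after 30 min at room temperature.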
# Potency is read from the fitted curve at half-maximal effect.
SMILES,Potency [1],Potency [2],"viability change, negative = cytotoxic [1]","activity change, negative = cytotoxicity [2]"
O=S(=O)(O)C(F)(F)F,inactive,inactive,–,–
CCC(C)(C)OC,inactive,inactive,–,–
CC(=O)N[C@@H](Cc1ccc(O)cc1)C(=O)O,inactive,inactive,–,–
CC(C)=CCC/C(C)=C/CC/C(C)=C/CCC(=O)OC/C=C(\C)CCC=C(C)C,inactive,inactive,–,–
O=C1c2ccccc2C(=O)c2cc(O)ccc21,inactive,inactive,–,–
CCCCc1ccc2nc(NC(=O)OC)[nH]c2c1,inactive,inactive,–,–
OC(Cn1cncn1)(Cn1cncn1)c1ccc(F)cc1F,inactive,inactive,–,–
CC1=CC(=O)/C(=C(/C)O)C(=O)O1,inactive,inactive,–,–
Cc1cc(S(=O)(=O)O)c(N)cc1Cl,inactive,inactive,–,–
CO/N=C(/C(=O)N[C@@H]1C(=O)N2C(C(=O)[O-])=C(C[n+]3ccn4ncccc43)CS[C@H]12)c1nsc(N)n1,inactive,inactive,–,–
c1cc2c3c(c1)ccc1cccc(c13)C2,inactive,inactive,–,–
CN1CCC[C@H]1c1cccnc1,inactive,inactive,–,–
CCCCC[C@H](O)/C=C/[C@H]1[C@H](O)CC(=O)[C@@H]1C/C=C\CCCC(=O)O,inactive,inactive,–,–
O=C1NC(=O)c2ccccc21,inactive,inactive,–,–
COC=O,–,–,-17.9% [at 8.39 µM],-1.81% [at 8.39 µM]
CCCCCCCCC=O,inactive,inactive,–,–
CCCCCCCC,inactive,inactive,–,–
Nc1nc(F)nc2c1ncn2[C@@H]1O[C@H](CO)[C@@H](O)[C@@H]1O,inactive,inactive,–,–
CCC1(c2ccccc2)C(=O)NCNC1=O,inactive,inactive,–,–
CCSC(=O)N(CC)CC,inactive,inactive,–,–
N[C@@H](CSCCCO)C(=O)O,–,–,1.17% [at 18.9 µM],-12.4% [at 18.9 µM]
CCCCCC(=O)OCCc1ccccc1,inactive,inactive,–,–
CC(C(=O)O)c1ccc(C(=O)c2cccs2)cc1 (stereo not given),inactive,inactive,–,–
NNc1ccc(C(=O)O)cc1,inactive,inactive,–,–

SMILES,Potency [1],Potency [2],"viability change, negative = cytotoxic [1]","activity change, negative = cytotoxicity [2]"
C=CC(C)(O)CC/C=C(/C)CCC=C(C)C (stereo not given),inactive,inactive,–,–
CO[Si](CCCNc1ccccc1)(OC)OC,inactive,inactive,–,–
Nc1ccc(S(=O)(=O)NCc2ccccc2)cc1,inactive,inactive,–,–
CC/C(=C\C(=N/O)C(N)=O)C(C)[N+](=O)[O-] (stereo not given),inactive,inactive,–,–
CC[C@]12CCCN3CCc4c(n(c5ccccc45)C(=O)C1)[C@@H]32,inactive,inactive,–,–
COC(=O)c1ccc(C)cc1C1=NC(C)(C(C)C)C(=O)N1 (stereo not given),inactive,inactive,–,–
Cc1ccccc1C#N,inactive,inactive,–,–
CCCCCCCCCCCCCCCC(=O)NCCO,inactive,inactive,–,–
CC(C)C(C)C,inactive,inactive,–,–
CCCCCCCC[Si](OCC)(OCC)OCC,inactive,inactive,–,–
CC(C)(CO)CO,inactive,inactive,–,–
Cc1ccccc1C=O,inactive,inactive,–,–
CCC(=O)O,inactive,inactive,–,–
CC(C)C(O)(c1ccc(OC(F)(F)F)cc1)c1cncnc1 (stereo not given),inactive,inactive,–,–
C[C@]12CCC(=O)C=C1CC[C@@H]1[C@@H]2[C@@H](O)C[C@@]2(C)[C@H]1CC[C@]2(O)C(=O)CO,inactive,inactive,–,–
O=S1(=O)c2cccc3cccc(c23)N1CCCN1CCN(c2ccc(F)cc2)CC1,inactive,inactive,–,–
CC(C)=CCCC(C)CC=O (stereo not given),inactive,inactive,–,–
CNc1ncnc2nc[nH]c12,inactive,inactive,–,–
CCCCNc1ccc(C(=O)OCCN(C)C)cc1,inactive,inactive,–,–
O=S1(=O)CCCO1,inactive,inactive,–,–
C=CCOCC(CO)(COCC=C)COCC=C,inactive,inactive,–,–
CC(C)(Oc1ccc(Cl)cc1)C(=O)OCCCOC(=O)C(C)(C)Oc1ccc(Cl)cc1,inactive,inactive,–,–
COCC(C)O (stereo not given),inactive,inactive,–,–
CO[Si](C)(OC)OC,inactive,inactive,–,–

SMILES,Potency [1],Potency [2],"viability change, negative = cytotoxic [1]","activity change, negative = cytotoxicity [2]"
O=C(O)/C=C/c1cnc[nH]1,inactive,inactive,–,–
NCCS(=O)(=O)O,inactive,inactive,–,–
CCC(C)(Oc1ccc(C2(c3ccc(OC(C)(CC)C(=O)O)cc3)CCCCC2)cc1)C(=O)O (stereo not given),inactive,inactive,–,–
CCCCC(CC)COC(=O)/C=C\C(=O)OCC(CC)CCCC (stereo not given),inactive,inactive,–,–
O=NN(CCCl)C(=O)NC1CCCCC1,inactive,inactive,–,–
CC(C)(C)OC(=O)c1ccc(O)cc1,inactive,inactive,–,–
c1ccc(CCc2ccccc2)cc1,inactive,inactive,–,–
CSc1ccc(Cl)cc1,inactive,inactive,–,–
O=C(c1ccccc1O)c1ccccc1O,inactive,inactive,–,–
CNC(=O)[C@H]1O[C@@H](n2cnc3c(NCc4cc(Cl)ccc4OCc4cc(C)no4)ncnc32)[C@H](O)[C@@H]1N,inactive,inactive,–,–
COC(c1ccccc1)(c1ccccc1)[C@H](Oc1nc(C)cc(C)n1)C(=O)O,inactive,inactive,–,–
Fc1c(F)c(F)c(Br)c(F)c1F,inactive,inactive,–,–
Cc1ccccc1CCO,inactive,inactive,–,–
Nc1ccc(Oc2ccc(N)c(N)c2)cc1,inactive,inactive,–,–
C=CC[N+](C)(C)CC=C,inactive,inactive,–,–
CC(C)NNC(=O)c1ccncc1,inactive,inactive,–,–
C1CC(COCC2CO2)CCC1COCC1CO1 (stereo not given),inactive,inactive,–,–
CN(C)Cc1ccccc1O,inactive,inactive,–,–
O[C@@H]1CO[C@H]2[C@@H]1OC[C@@H]2O,inactive,inactive,–,–
C=COCCCC,inactive,inactive,–,–
CC(=O)OCCOC(C)=O,inactive,inactive,–,–
Cc1c(Nc2ncccc2C(=O)O)cccc1C(F)(F)F,inactive,inactive,–,–
Cc1c(C(N)=O)cc([N+](=O)[O-])cc1[N+](=O)[O-],inactive,inactive,–,–
Cc1c(-c2ccc(O)cc2)n(Cc2ccc(OCCN3CCCCCC3)cc2)c2ccc(O)cc12,inactive,inactive,–,–

SMILES,Potency [1],Potency [2],"viability change, negative = cytotoxic [1]","activity change, negative = cytotoxicity [2]"
CCCOc1sc(C(=O)N2CCC(c3cc(CN)ccc3F)CC2)c(C)c1Br,56 µM (active),inactive,–,–
CCC(CN)=C(c1ccccc1)c1ccccc1,inactive,inactive,–,–
O=S1(=O)N=C(O)c2ccccc21,inactive,inactive,–,–
Cn1c([N+](=O)[O-])cnc1COC(N)=O,inactive,inactive,–,–
Cn1cnc2c(=O)[nH]c(N)nc21,inactive,inactive,–,–
O=C(O)c1cccnc1C(=O)O,inactive,inactive,–,–
CC/C=C1/OC(=O)c2ccccc21,inactive,inactive,–,–
CN(C)Cc1ccccc1,inactive,inactive,–,–
O=C1c2cccc(O)c2C(=O)c2c(O)cccc21,inactive,inactive,–,–
C[C@@H]1C[C@H]2[C@@H]3CCC4=CC(=O)C=C[C@]4(C)[C@@]3(F)[C@@H](O)C[C@]2(C)[C@@]1(O)C(=O)COC(=O)c1ccncc1,inactive,inactive,–,–
O=P(OC(CCl)CCl)(OC(CCl)CCl)OC(CCl)CCl,inactive,inactive,–,–
COc1ccc(-c2cc(=S)ss2)cc1,inactive,inactive,–,–
C=Cc1ccccc1,inactive,inactive,–,–
CCCCOCCOCCOC(=O)CCCCC(=O)OCCOCCOCCCC,inactive,inactive,–,–
Oc1ccc(Cl)c2cccnc12,inactive,inactive,–,–
C[C@]12C[C@H](O)[C@H]3[C@@H](CCC4=CC(=O)CC[C@@]43C)[C@@H]1CC[C@@H]2C(=O)CO,inactive,inactive,–,–
Nc1nc(N)c(-c2ccccc2)s1,inactive,inactive,–,–
CCCCCCCCC1CO1 (stereo not given),inactive,inactive,–,–
CCN(CC)C(=O)N1CCN(C)CC1,inactive,inactive,–,–
CC(=O)c1cccnc1,inactive,inactive,–,–
CN(C)CCC[C@@]1(c2ccc(F)cc2)OCc2cc(C#N)ccc21,inactive,inactive,–,–
OCC(F)(F)F,inactive,inactive,–,–
CC(C)(C)c1cc(Cc2cc(C(C)(C)C)c(O)c(C(C)(C)C)c2)cc(C(C)(C)C)c1O,inactive,inactive,–,–
CC(C=O)Cc1ccc(C(C)C)cc1 (stereo not given),inactive,inactive,–,–

SMILES,Potency [1],Potency [2],"viability change, negative = cytotoxic [1]","activity change, negative = cytotoxicity [2]"
O=C(O)c1ccccc1-n1cc(C(=O)O)c(=O)c2cc(Nc3c(F)cc(F)cc3Cl)c(Cl)cc21,inactive,inactive,–,–
CC1=C(O)C(=O)C(C)O1 (stereo not given),inactive,inactive,–,–
Cn1sccc1=O,inactive,inactive,–,–
O=c1[nH]c(=O)n([C@H]2C[C@H](O)[C@@H](CO)O2)cc1C(F)(F)F,inactive,inactive,–,–
CCOC(C)=O,inactive,24.5 µM (active),–,–
Nc1cc(N)cc(C(=O)O)c1,inactive,inactive,–,–
Cc1ccc2c(c1)OCC(=O)CO2,inactive,inactive,–,–
CC(C)c1cccc(C(C)C)c1,inactive,inactive,–,–
CC1CN(c2cc3c(cc2F)c(=O)c(C(=O)O)cn3-c2ccc(F)cc2F)CCN1 (stereo not given),–,–,0.301% [at 8.39 µM],-0.163% [at 8.39 µM]
C=CC(=O)OCCCl,inactive,inactive,–,–
CCCOc1ccc2c(c1)CC[C@@H]1[C@@H]2CC[C@]2(C)C(OC)CC[C@@H]12 (stereo not given in full),inactive,inactive,–,–
CC(N)C(=O)OC(C)(C)Cc1ccc(Cl)cc1 (stereo not given),inactive,inactive,–,–
NC(=Nc1ccccc1)Nc1ccccc1,inactive,inactive,–,–
O=C(O)c1ccc2cc(C(=O)O)ccc2c1,inactive,inactive,–,–
Cc1cccc(N(C)C)c1,inactive,inactive,–,–
C=C(C)C(=O)OCCCCCCCCCCOC(=O)C(=C)C,inactive,inactive,–,–
CCCc1ccc(OC)cc1,inactive,inactive,–,–
NS(=O)(=O)c1cc(C(=O)O)cc(N2CCCC2)c1Oc1ccccc1,inactive,inactive,–,–
O=C1CCC(=O)O1,inactive,inactive,–,–
CC1(C)C(=O)N(Cl)C(=O)N1Cl,inactive,inactive,–,–
CC1(C)[C@H](C(=O)OCc2cccc(Oc3ccccc3)c2)[C@@H]1C=C(Cl)Cl,inactive,inactive,–,–
CCOc1nc(F)cc2nc(S(=O)(=O)Nc3c(Cl)cccc3C(=O)OC)nn12,inactive,inactive,–,–
CCCCC1CCC(O)CC1 (stereo not given),inactive,inactive,–,–
O=C(O)Cn1cnnn1,inactive,inactive,–,–
